For orientation: AC50 means the midpoint of the concentration-response curve, whichever way the signal moves.

Read-out in assay [1]: Human Leukocyte Antigen - DR isotype (HLADR), HLA-DRA (gene 3122)
The assay is described as follows: BSK_3C_HLADR: BioMAP Diversity Plus: 3C Assay for Human Leukocyte Antigen - DR isotype (HLADR) Biomarker Activity (AID 2283019).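 For outcome: ELISA of cell-surface HLA-DR on HUVEC 24 h after dosing.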 The conditions noted are these: primary human endothelial cells (HUVEC); actives raise or lower the signal. The method in brief:
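Primary human umbilical vein endothelial cells (3C system) were dosed with compound and cell-surface HLA-DR was quantified by ELISA at 24 h. Activity was fitted bidirectionally against DMSO as negative control and baseline.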

Read-out in assay [2]: Vascular endothelial growth factor receptor 2 (Homo sapiens) (UniProt P35968)
The assay is described as follows: BSK_4H_VEGFRII: BioMAP Diversity Plus: 4H Assay for Vascular endothelial growth factor receptor 2 (VEGFR2) Biomarker Activity (AID 2283031). Particulars: primary human endothelial cells (HUVEC); actives raise or lower the signal. The method in brief:
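Primary human umbilical vein endothelial cells in the BioMAP 4H system were dosed with test chemical, and 24 h later VEGFRII was measured by ELISA. Activity was fitted bidirectionally against DMSO as negative control and baseline.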

Read-out in assay [3]: Interleukin-8 (IL8), CXCL8 (gene 3576)
The assay is described as follows: BSK_CASM3C_IL8: BioMAP Diversity Plus: CASM3C Assay for Interleukin-8 (IL8) Biomarker Activity (AID 2283042).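 Note: IL-8 protein level quantified by ELISA.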 The conditions noted are these: primary human coronary artery smooth muscle cells; actives raise or lower the signal.

Read-out in assay [4]: Monokine induced gamma interferon (MIG), CXCL9 (gene 4283)
The assay is described as follows: BSK_CASM3C_MIG: BioMAP Diversity Plus: CASM3C Assay for Monokine induced gamma interferon (MIG) Biomarker Activity (AID 2283048).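 Note: MIG protein level measured by ELISA.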 The conditions noted are these: primary human coronary artery smooth muscle cells; actives raise or lower the signal.

Read-out in assay [5]: Urokinase-type plasminogen activator receptor (uPAR), PLAUR (gene 5329)
The assay is described as follows: BSK_CASM3C_uPAR: BioMAP Diversity Plus: CASM3C Assay for Urokinase-type plasminogen activator receptor (uPAR) Biomarker Activity (AID 2283054).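 Note: cell-surface uPAR protein level quantified by ELISA.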 Particulars: primary human coronary artery smooth muscle cells; actives raise or lower the signal.

Read-out in assay [6]: Tissue Factor, F3 (gene 2152)
The assay is described as follows: BSK_LPS_TissueFactor: BioMAP Diversity Plus: LPS Assay for Tissue Factor Biomarker Activity (AID 2283084). Particulars: primary human HUVEC with PBMC; actives raise or lower the signal. The method in brief: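 Human umbilical vein endothelial cells co-cultured with peripheral blood mononuclear cells were dosed and stimulated with LPS. Cell-surface CD142 was quantified by ELISA at 24 h. Activity was fitted bidirectionally against DMSO baseline.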

Read-out in assay [7]: Vascular cell adhesion molecule 1 (VCAM1), VCAM1 (gene 7412)
The assay is described as follows: BSK_LPS_VCAM1: BioMAP Diversity Plus: LPS Assay for Vascular cell adhesion molecule 1 (VCAM1) Biomarker Activity (AID 2283086). The conditions noted are these: primary human HUVEC with PBMC; actives raise or lower the signal. Put shortly: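 VCAM-1 quantified by ELISA in an LPS-activated co-culture of human endothelial cells and peripheral blood mononuclear cells, read 24 h post-treatment. Fitted in both directions versus DMSO; parallel SRB staining flags overt cytotoxicity.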

Read-out in a further assay: CD40, CD40 (gene 958)
The assay is described as follows: BSK_SAg_CD40: BioMAP Diversity Plus: SAg Assay for CD40 Biomarker Activity (AID 2283088). Particulars: primary human HUVEC with PBMC; actives raise or lower the signal. The method in brief: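 Human umbilical vein endothelial cells co-cultured with PBMC; CD40 levels measured by ELISA with fluorescence read-out 24 h after chemical dosing. Gain or loss of signal fitted bidirectionally against DMSO baseline.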

Read-out in assay [8]: Interleukin-8 (IL8), CXCL8 (gene 3576)
The assay is described as follows: BSK_SAg_IL8: BioMAP Diversity Plus: SAg Assay for Interleukin-8 (IL8) Biomarker Activity (AID 2283094). The conditions noted are these: primary human HUVEC with PBMC; actives raise or lower the signal. The method in brief:
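ELISA readout of IL-8 from a superantigen-activated endothelial/PBMC primary human co-culture, taken 24 h post-dosing and fitted in both directions against DMSO; parallel SRB total-protein staining flags overt cytotoxicity.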

Assay [9] is described as follows: BSK_SAg_SRB: Viability Assessment in the BioMAP Diversity Plus: SAg Assay (AID 2283096).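 Note: cells read one day after compound addition; hits may be either gain or loss of signal compared with DMSO.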 Particulars: primary human HUVEC with PBMC. The method in brief: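 This overt-cytotoxicity endpoint quantifies protein in human endothelial/PBMC co-cultures at 24 h using SRB absorbance (560 nm) after trichloroacetic acid fixation. Values reflect signal change from the DMSO negative control, fitted bidirectionally.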

A short description of assay [10]: BSK_BT_PBMCCytotoxicity: PBMC Cytotoxicity Assessment in the BioMAP Diversity Plus: BT Assay (AID 2284225).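 Note: PBMC viability measured by Alamar Blue dye reduction fluorescence.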 The conditions noted are these: primary human B cells with PBMC. Put shortly: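 Viability by Alamar Blue reduction (6 h, ex/em 546/580 nm) after 90 h culture of SEB/TSST-1-activated PBMC (20 ng/mL each) given compound 1 h before activation. DMSO served as baseline for curve fitting.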

Read-out in assay [11]: Secreted IgG (sIgG), gene 3500
The assay is described as follows: BSK_BT_sIgG: BioMAP Diversity Plus: BT Assay for Secreted IgG (sIgG) Biomarker Activity (AID 2284226). Particulars: primary human B cells with PBMC. Put shortly: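 ELISA quantitation of secreted IgG from human B cells co-cultured with PBMC, sampled 24 h post-dosing. Values fitted relative to DMSO vehicle as baseline, positive fitting direction.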

The nature of assay [12]: BSK_BT_Bcell_Proliferation: Viability Assessment in the BioMAP Diversity Plus: BT Assay for B cell Proliferation (AID 2284227). The conditions noted are these: primary human B cells with PBMC. The method in brief:
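SRB-based protein staining (0.1% SRB after 10% TCA fixation, 560 nm) quantifies proliferation in human B cells co-cultured with PBMC, 72 h post-dosing, with signal gain scored relative to DMSO negative control.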

Read-out in assay [13]: Interleukin 17A (IL17A), IL17A (gene 3605)
The assay is described as follows: BSK_BT_xIL17A: BioMAP Diversity Plus: BT Assay for Interleukin 17A (IL17A) Biomarker Activity (AID 2284229). The conditions noted are these: primary human B cells with PBMC. Put shortly:
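B cells co-cultured with PBMC were exposed to test chemicals, and secreted IL-17A was quantified 24 h after dosing by Luminex xMAP bead immunoassay. Activity was fitted in the gain direction against DMSO as baseline.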

Read-out in assay [14]: Collagen III, COL3A1 (gene 1281)
The assay is described as follows: BSK_MyoF_CollagenIII: BioMAP Diversity Plus: MyoF Assay for Collagen III Biomarker Activity (AID 2284239). Particulars: primary human lung fibroblasts. Put shortly:
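Human lung fibroblasts were dosed with chemicals and, 24 hours later, collagen III was measured by ELISA. Activity was fitted in the positive direction against the DMSO negative-control baseline.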

Read-out in assay [15]: Interleukin 2 (IL2), IL2 (gene 3558)
The assay is described as follows: BSK_BT_xIL2: BioMAP Diversity Plus: BT Assay for Interleukin 2 (IL2) Biomarker Activity (AID 2284245). The conditions noted are these: primary human B cells with PBMC. The method in brief:
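Secreted IL-2 was read by Luminex xMAP from B cells co-cultured with PBMC (human primary) 24 h post-dosing; activity was analysed as gain of signal relative to DMSO vehicle.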

Read-out in assay [16]: Collagen IV, COL4A1 (gene 1282)
The assay is described as follows: BSK_MyoF_CollagenIV: BioMAP Diversity Plus: MyoF Assay for Collagen IV Biomarker Activity (AID 2284247). Particulars: primary human lung fibroblasts. The method in brief:
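Collagen IV quantified by ELISA in human lung fibroblast cultures 24 h after chemical treatment, with DMSO as baseline. Parallel SRB staining (0.1% SRB after TCA fixation, 560 nm) flags overt cytotoxicity.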

Read-out in assay [17]: Plasminogen activator inhibitor-1 (PAI1), SERPINE1 (gene 5054)
The assay is described as follows: BSK_MyoF_PAI1: BioMAP Diversity Plus: MyoF Assay for Plasminogen activator inhibitor-1 (PAI1) Biomarker Activity (AID 2284256).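 Note: PAI-1 protein level measured by ELISA in fibroblast cultures; PAI-1 read 24 h after compound addition.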 The conditions noted are these: primary human lung fibroblasts. Put shortly:
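ELISA read-out of PAI-1 from primary human lung fibroblast cultures 24 h after dosing; gain-of-signal fit versus DMSO control.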

Read-out in assay [18]: Matrix Metallopeptidase 1 (MMP1), MMP1 (gene 4312)
The assay is described as follows: BSK_MyoF_MMP1: BioMAP Diversity Plus: MyoF Assay for Matrix Metallopeptidase 1 (MMP1) Biomarker Activity (AID 2284268). The conditions noted are these: primary human lung fibroblasts. Put shortly: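 ELISA readout of MMP1 in primary human lung fibroblast cultures, 24 h post-dosing. Gain of signal versus DMSO vehicle control defines activity. Parallel SRB staining (0.1% after 10% TCA fixation, 560 nm) flags overt cytotoxicity.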

The target of assay [19] is Estrogen receptor (Homo sapiens) (UniProt P03372). The assay is described as follows: ATG_ERa_TRANS: Attagene TRANS-FACTORIAL HepG2 Assay for human Estrogen Receptor alpha (ERa) (AID 2282970; active = hit-call score of the fitted dose curve at least 0.9, where 1 is the maximum). Particulars: HepG2 Attagene TRANS ERa GAL4 reporter, mRNA. The method in brief:
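One of 30 multiplexed endpoints from a HepG2 TRANS system, this one reports ERa-Gal4-driven reporter mRNA. Transcripts were quantified 24 hours post-dosing by fluorescent RT-PCR and capillary electrophoresis, with activity scored as induction over DMSO.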

Records with an inconclusive call do not appear. Active and inactive are the calls of the source. Rule for the calls, unless noted: active = hit-call score of the fitted dose curve at least 0.9, where 1 is the maximum; inactive = score below 0.9.

Chain of Estrogen receptor (Homo sapiens) (P03372 whole entry, looked up, the tested form may be a part): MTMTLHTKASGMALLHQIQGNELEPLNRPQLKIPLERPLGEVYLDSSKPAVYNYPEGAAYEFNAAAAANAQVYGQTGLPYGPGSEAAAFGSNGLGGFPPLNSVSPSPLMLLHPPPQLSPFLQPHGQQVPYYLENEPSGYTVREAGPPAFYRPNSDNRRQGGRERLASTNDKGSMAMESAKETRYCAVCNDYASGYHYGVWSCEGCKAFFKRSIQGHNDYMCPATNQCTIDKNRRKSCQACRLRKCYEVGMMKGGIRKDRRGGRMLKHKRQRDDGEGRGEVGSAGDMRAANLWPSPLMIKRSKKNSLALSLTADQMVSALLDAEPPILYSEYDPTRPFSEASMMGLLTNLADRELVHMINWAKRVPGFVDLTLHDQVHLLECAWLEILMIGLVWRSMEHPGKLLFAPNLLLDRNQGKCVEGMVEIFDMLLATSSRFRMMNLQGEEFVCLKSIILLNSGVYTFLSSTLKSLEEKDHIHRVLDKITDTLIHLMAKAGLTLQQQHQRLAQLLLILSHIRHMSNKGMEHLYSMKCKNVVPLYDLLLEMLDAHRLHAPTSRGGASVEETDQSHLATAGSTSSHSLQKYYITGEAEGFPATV

As for `CC(C)COP(=O)(OCC(C)C)OCC(C)C`, the result in assay [1], in [2], in [3], in [4], in [5] and in assay [6] was inactive. For the same compound, the outcome in assay [7] was “inactive”; in the assay with CD40, CD40 (gene 958), “inactive”; in [8] it was “inactive”; in assay [9], “inactive”; in assay [10] it was “inactive”; in assay [11], “inactive”. Further, the outcome in assay [12], in [13], in assay [14], in assay [15], in assay [16] and in [17] was inactive. Also, in [18], the result was inactive.

In the case of `C=CC(=O)OCC(CC)CCCC` (stereo not given), the AC50 in assay [1] is 31.9 µM (active); in assay [7], 7.48 µM (active). Further, the outcome in assay [2] was “inactive”; in [3], “inactive”; in assay [4], “inactive”; in assay [5] it was “inactive”; in assay [6], “inactive”; with CD40, CD40 (gene 958), “inactive”. The outcome in assay [8], in [9], in assay [10], in assay [11], in [12] and in [13] was inactive. Moreover, the outcome in assay [14], in [15], in [16], in assay [17] and in assay [18] was inactive.

Consider `O=C(O)c1cc[c]([Hg][Cl])cc1`, for which the outcome in assay [19] was inactive.

As for `O=CNC(N1CCN(C(NC=O)C(Cl)(Cl)Cl)CC1)C(Cl)(Cl)Cl` (stereo not given), the compound was classed as inactive in [19].

Regarding `O=c1c2ccccc2c(=O)c2c1cc(Cl)c1[nH]c3c([nH]c12)c(Cl)cc1c(=O)c2ccccc2c(=O)c13`, the call in assay [19], in assay [1], in assay [2], in [3], in assay [4] and in assay [5] was inactive. Also, the outcome in assay [6] was “inactive”; in assay [7], “inactive”; with CD40, CD40 (gene 958), “inactive”; in [8] it was “inactive”; in assay [9], “inactive”; in [10] it was “inactive”. Moreover, the outcome in [11], in assay [12], in [13], in assay [14], in [15] and in [16] was inactive. Further, the result in [17] and in assay [18] was inactive.

These data come from PubChem BioAssay (EPA / NIEHS).
